# Data from PMC4552634, “A New Set of Chemical Starting Points with Plasmodium falciparum Transmission-Blocking Potential for Antimalarial Drug Discovery” (PLoS ONE, 2015).
# Hit rate of the full screen: of about 13,000 compounds, about 3,200 (25%) showed an effect of 50% or more. Some of the results follow.
# Test system: P. falciparum stage V gametocytes
# Set-up: BacTiter-Glo ATP luminescence viability of purified stage V gametocytes in 384-well plates, per cent inhibition versus DMSO
# Conditions: 48 h, 5 µM; inhibitor
row,SMILES,% Inhibition [%]
1,O=C(Nc1cccc(Cl)c1N1CCOCC1)C(Cl)(Cl)Cl [TCMDC-124993],8.6
2,CC(C)(C)C1CC(=O)CC2C(=O)N(c3ccc(Br)cc3)C(=O)C21 (stereo not drawn) [TCMDC-139130],-4.164
3,NC1CCN(Cc2ccc(-c3cccc(-c4nc5ccccc5[nH]4)c3)cc2)C1 (stereo not shown) [TCMDC-133879],58.35
4,COc1cc(CNCCCNc2nc3ccsc3c(=O)[nH]2)c2[nH]cc(Cl)c2c1 [TCMDC-140349],-35.52
5,COc1ccc(CNCCc2cccs2)cc1-c1ccc(S(=O)(=O)NCCN2CCCC2)cc1 [TCMDC-132475],76.8
6,Cc1cccc2[nH]c(-c3cccc(-c4ccc(NC(=O)C(C)(C)c5ccccn5)cc4)c3)nc12 [TCMDC-137053],15.43
7,COc1ccc2c(c1)Nc1ccc(Cl)cc1C2N (stereo not shown) [TCMDC-141985],106.2
8,CC(C)(C)c1ccc(-c2cc3c(ccc4nc(N)nc(N)c43)[nH]2)cc1 [TCMDC-137977],117.8
9,CCc1cccc(-c2cc(=N)n(C)c3nc(N)[nH]c(=O)c23)c1 [TCMDC-137737],-30.45
10,CCOc1cc2ncnc(Nc3ccc(OCc4ccccc4OC)c(OC)c3)c2cc1OCC [TCMDC-131912],-29.04
11,CN1CCC(C(=O)Nc2ccc(-c3ccc(-c4nc5ccccc5[nH]4)s3)cc2)CC1 [TCMDC-132179],54.96
12,COc1cc2nc(N3CCC(c4ccccc4)CC3)nc(NCc3ccc(=O)[nH]c3)c2cc1OC [TCMDC-136497],-1.844
13,COc1ccc(O)c(Cc2cnc3nc(N)[nH]c(=O)c3c2C)c1 [TCMDC-137766],-34.15
14,COc1ccc(CCn2c(=N)c(C(=O)NCc3ccccc3)cc3c(=O)n4cccc(C)c4nc32)cc1 [TCMDC-124473],6.095
15,CC1(CCN2CCC(c3c[nH]c4cnccc34)CC2)CCCc2c(Br)cccc2C1=O (stereo not shown) [TCMDC-141171],95.16
16,Cc1ccc(Cn2cnc3cc(C(=O)Nc4ccc(-c5cccc(CN(C)C)c5)cc4)ccc3c2=O)o1 [TCMDC-132366],91.1
17,Cc1cc(NC(=O)Nc2cccc(C#N)c2)c2ccccc2n1 [TCMDC-138953],4.681
18,CCOc1ccc(C(C)NC(=O)Nc2ccccc2)cc1OCC (stereo not drawn) [TCMDC-123556],52.41
19,CO/C(=C\C=C\c1cc2cc(Cl)c(Cl)cc2[nH]1)C(=O)NCCCN1CCN(c2cccc(CCCO)c2)CC1 [TCMDC-139412],14.82
20,CCc1ccc(CN2CCC(CNC(=O)c3cc(-c4cccc(F)c4)cs3)C2)cc1 (stereo not shown) [TCMDC-134432],99.62
21,CC(C)NCc1cccc(-c2ccc(NC(=O)c3cccc(C#N)c3)cc2)c1 [TCMDC-132672],-57.78
22,COc1cc2nc(N3CCC(CNC(=O)c4cccc5cc[nH]c45)CC3)nc(N)c2cc1OC [TCMDC-138184],101.1
23,COc1ccc(NCc2cccc(-c3cccc(CNCCc4ccccc4)c3)c2)cc1 [TCMDC-140485],-4.016
24,CCN(CC)CCCC(C)Nc1c2ccc(Cl)cc2nc2ccc(OC)cc12 (stereo not drawn) [TCMDC-125480],101

row,SMILES,% Inhibition [%]
1,COc1ccc2nccc([C@@H](O)CN3CCC(NCc4ccc5sc(=O)[nH]c5c4)CC3)c2c1 [TCMDC-141199],32.68
2,CN(C1CCC(NC(=O)/C=C/c2ccccc2)CC1)C1CC2(CCN(C(=O)OC(C)(C)C)CC2)c2ccccc21 (stereo not shown) [TCMDC-132880],63.78
3,COc1cc2c(cc1S(=O)(=O)c1ccc(NC(=O)Nc3ccc(F)cc3)cc1)CCN(C)CC2 [TCMDC-141793],32.2
4,Cc1cccc2[nH]c(-c3cccc(-c4ccc(NC(=O)Nc5ccc6c(c5)OCO6)cc4)c3)nc12 [TCMDC-133163],-27.37
5,O=C(Cc1cccs1)NC(CCCN1CCC(Oc2cccc(Cl)c2)CC1)c1ccc(Cl)c(Cl)c1 (stereo not shown) [TCMDC-141902],-47.46
6,CC(=O)Nc1ccc(C(=O)Nc2cccc(-c3ccc(-c4nc5ccc(C(F)(F)F)cc5[nH]4)cc3)c2)cn1 [TCMDC-136832],60.22
7,O=C(NC1CCN(Cc2ccccc2)CC1)c1cc(-c2ccncc2)c(-c2ccc(Cl)c(O)c2)o1 [TCMDC-135453],2.681
8,O=C(NCCCCN1CCC(c2ccc3c(c2O)CCCC3)CC1)c1ccc(-c2ccc(Cl)cc2)cc1 [TCMDC-138661],61.25
9,CC(=O)CC(=O)N1CCN(c2ccccc2)CC1 [TCMDC-125502],-5.255
10,O=C(NC1CC1)c1ccc(N2CCC(Cc3ccccc3)CC2)nc1 [TCMDC-134591],24.62
11,COc1ccccc1CNC(=O)c1cc(OC)c(OC)cc1NC(=O)c1cccs1 [TCMDC-125022],22.04
12,CCOC(=O)CCCOc1c(OC)cc(Cc2cnc(N)nc2N)cc1OC [TCMDC-137899],-8.343
13,O=C(NCCN1CCCC1)c1cc(-c2ccc(Cl)c(O)c2)c(-c2ccncc2)o1 [TCMDC-135295],13.58
14,O=C(CC1NC(=O)c2ccccc21)Nc1ccc(-c2ccc(-c3nc4ccc(C(F)(F)F)cc4[nH]3)cc2)cc1 (stereo not shown) [TCMDC-137095],71.74
15,CC(C)(C)OC(=O)n1cc(C2CCN(CCCC34CCCc5cccc(c53)NC4=O)CC2)c2ccncc21 (stereo not shown) [TCMDC-140392],2.693
16,O=C(NCCCCN1CCC(c2ccc3c(c2O)CCCC3)CC1)c1ccc(NC(=O)c2ccc(Cl)cc2)cc1 [TCMDC-138645],88.57
17,CCN(CC)CCOc1ccc(C(O)(C#CC(O)(c2ccc(Br)cc2)c2ccc(OCCN(CC)CC)cc2)c2ccc(Br)cc2)cc1 (stereo not shown) [TCMDC-137199],112.4
18,NCC1CCCN1Cc1cccc(-c2cccc(-c3nc4ccc(F)cc4[nH]3)c2)c1 (stereo not shown) [TCMDC-133001],98.63
19,CN(C)CCN(C)Cc1ccc(-c2ccc(NC(=O)c3cccc(C#N)c3)cc2)cc1 [TCMDC-132597],-16.52
20,COc1ccc2nccc([C@@H](O)CN3CCC(NCc4nc5ccc(F)cc5[nH]4)CC3)c2c1 [TCMDC-140651],-60.2
21,COc1ccc(S(=O)(=O)N2CCC3(CC2)OCC(=O)NC3c2ccc(Cl)c(Cl)c2)cc1 (stereo not drawn) [TCMDC-133797],8.685
22,Clc1ccccc1OCc1ccccn1 [TCMDC-125865],-0.5645
23,O=C(Nc1ccc(OC2CCN(Cc3ccc(F)cc3)C2)cc1)c1cccs1 (stereo not drawn) [TCMDC-133753],15.26
24,Cc1[nH]c(C)c(-c2ccc(-c3ccc(OCC(F)(F)F)cc3)nc2)c(=O)c1Cl [TCMDC-132306],43.23

row,SMILES,% Inhibition [%]
1,CC(=O)Nc1ncc(C(=O)Nc2cccc(-c3ccc(-c4nc5c(C)cccc5[nH]4)cc3)c2)s1 [TCMDC-136913],10.82
2,c1ccc(CN2CCC(NCc3cccc(-c4cncc5ccccc45)c3)CC2)cc1 [TCMDC-134152],18.28
3,CN(C)CCNc1cc(-c2ccc3ccccc3c2)nc2ccccc12 [TCMDC-124260],3.28
4,CCOc1cc2ccccc2cc1CNCCCCCCNCc1cc2ccccc2cc1OCC [TCMDC-137940],69.35
5,COc1ccc2nccc([C@@H](O)CN3CCC(NCc4ccc(OC)c(NC=O)c4)CC3)c2c1 [TCMDC-141568],1.46
6,COc1ccc2nccc([C@@H](O)CN3CCC(NCc4nc5cc(F)ccc5o4)CC3)c2c1 [TCMDC-140783],-5.365
7,COc1ccc(Nc2cc(C)nc(NCc3ccc4c(c3)OCO4)n2)cc1 [TCMDC-136332],81.18
8,Cc1ccccc1C1CCN(C2CCC(NC(=O)c3cc4cc(Cl)ccc4o3)CC2)CC1 (stereo not drawn) [TCMDC-134102],-69.82
9,OCCN1CCN(Cc2cccc(-c3cccc(-c4nc5ccc(F)cc5[nH]4)c3)c2)CC1 [TCMDC-133035],-22.3
10,Cc1cc(N)c2cc(NC(=O)c3cccc(C(=O)Nc4ccc5nc(C)cc(N)c5c4)c3)ccc2n1 [TCMDC-139410],73.19
11,Nc1ncc(-c2ccc(NC(=O)Nc3cc(C(F)(F)F)ccc3F)cc2)c(N)n1 [TCMDC-133420],7.471
12,CCCCC(CC)C(=O)C(NC(=O)[C@H](CSC(c1ccccc1)(c1ccccc1)c1ccccc1)NC(=O)OC(C)(C)C)C(=O)OC (stereo partly shown) [TCMDC-138083],0.3187
13,CCCN(Cc1ccc(C)cc1)Cc1cc(=O)c2cc(Cl)ccc2[nH]1 [TCMDC-124741],52.71
14,CCCN(CC1CC1)c1ncc(-c2cccc(CNCc3ccccc3O)c2)cn1 [TCMDC-133138],6.014
15,COc1ccc(CN2CCCC(C(=O)c3ccc(C(F)(F)F)cc3)C2)c(O)c1 (stereo not shown) [TCMDC-124631],43.69
16,CN1CCN(Cc2cccc(-c3ccc4c(Nc5cc(O)c(Cl)cc5F)ccnc4c3)c2)CC1 [TCMDC-138430],33.23
17,COc1ccc(NC(=O)Nc2ccc(Nc3nc(C)cc(N4CCCC4)n3)cc2)cc1 [TCMDC-124958],27.34
18,Cc1[nH]c2ccc(-c3ccccc3)cc2c(=O)c1Br [TCMDC-135426],61.46
19,Cc1cc(C(=O)Nc2nc(-c3ccccn3)nc3ccsc23)no1 [TCMDC-135243],58.63
20,O=C(/C=C/c1ccc(Cl)c(Cl)c1)NCCCCCCN1CCCN(C(=O)Nc2cccc(Cl)c2)CC1 [TCMDC-135939],-30.78
21,CCN(CC)CCN(Cc1ccc(-c2ccc(C(F)(F)F)cc2)cc1)C(=O)c1ccc(-c2ccc(C#N)cc2)cc1 [TCMDC-141556],55.86
22,COc1ccc(-c2cnc3ccc(NCc4ccc(S(N)(=O)=O)cc4)nn23)cc1 [TCMDC-136687],45.37
